Here are results for eight compounds from PubChem BioAssay (NCI).

The panel holds about 83,000 compounds, 20% with a hit somewhere; the sample as a whole holds those more often.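 Single-concentration screen, 48 h exposure, 96-well plates. Endpoint: percent growth. Below 10 = active.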 Unmarked numbers belong to inactive results. Calls of active or inactive are those of the source.

Common to all, as to experiment: NCI-60 one-dose screen, 48 h (100 = growth as untreated, 0 = no growth, -100 = all killed)
Holding throughout (details): 10 µM unless noted

Assay [1] relates to K-562 leukemia.
Assay [2] deals with MALME-3M melanoma.
Assay [3] relates to MDA-MB-231 breast.
The test system of assay [4] is RXF 393 renal.
In assay [5] the test system is SF-268 CNS.
Assay [6] deals with SF-295 CNS.
Assay [7] relates to SF-539 CNS.
For assay [8], the system named is UACC-257 melanoma.
For assay [9], the system named is M14 melanoma.
Assay [10] concerns HCT-15 colon.
The subject of assay [11] is SNB-75 CNS.
Assay [12] has as its system SNB-19 CNS.
Assay [13] relates to U251 CNS.
Assay [14] has as its system PC-3 prostate.
In assay [15] the test system is UACC-62 melanoma.
Assay [16] deals with SK-MEL-28 melanoma.
For assay [17], the system named is SK-MEL-2 melanoma.
In assay [18] the test system is SK-MEL-5 melanoma.
Assay [19] deals with LOX IMVI melanoma.
The subject of assay [20] is HT29 colon.

`COc1ccc(NC2=CC(=O)C(C)=C(C)C2=O)cc1`: the growth in [1] was 66.6%; in [2], 89.9%; in [3], 83.8%; in assay [4] it was 102%; in assay [5], 101%; in [6], 105%. In addition, the growth is 105% in [7]; 45.4% in assay [8]; 95.6% in assay [9]; 89% in assay [10]; 123% in assay [11]; 99.2% in assay [12]. Moreover, the growth in assay [13] was 92%; in [14], 71.5%; in assay [15], 95.4%; in assay [16], 99.4%; in assay [17] it was 81.8%.
As to `CS(=O)(=O)Nc1ccc(-c2nn(-c3ccc(S(C)(=O)=O)cc3)cc2/C=C/C(=O)c2ccc(NC(=O)CO[N+](=O)[O-])cc2)cc1`, the growth in [1] was 102%; in assay [2] it was 107%; in [3] it was 93.4%; in [4], 95%; in [5] it was 108%; in assay [6], 97.2%. The growth is 101% in assay [7]; 103% in assay [8]; 111% in [9]; 99.6% in assay [10]; 108% in assay [11]; 100% in assay [12]. In addition, the growth in assay [13] is 101%; in [14], 98.2%; in assay [18], 100%; in [15], 100%; in [19], 93.2%; in assay [16], 104%. The growth in assay [17] is 97.3%.
For `COc1ccc(N/N=C/c2c(-c3ccc(S(C)(=O)=O)cc3)nc3ccccn23)cc1`, the growth in [1] is 8.66% (active); in assay [2], 75.1%; in assay [3] it was 38.7%; in [4], 79.3%; in [5] it was 55.7%; in assay [6], 6.91% (active). Moreover, the growth was 55.4% in assay [7]; 70.6% in assay [8]; 18.4% in assay [9]; 19.3% in assay [10]; 62.6% in assay [11]; 78.6% in assay [12]. In addition, the growth in assay [13] was 69.4%; in assay [14], 29.1%; in [18], 59.5%; in [15], 10.8%; in assay [19] it was 16.6%; in assay [16], 51.5%. In addition, in [17], the growth is 53.8%.
For `N#Cc1nc(-c2ccccc2)oc1S(=O)(=O)N1CCCCC1`, the growth is -68.8% (active) in assay [2]; 20.6% in assay [3]; -71.8% (active) in assay [4]; 110% in assay [5]; 107% in assay [6]; 77.3% in assay [7]. Further, the growth is 94.1% in assay [8]; -15.2% (active) in assay [9]; -35.3% (active) in assay [10]; 2.86% (active) in [20]; 94.8% in [11]; 95.8% in assay [12]. Besides, the growth is 94.5% in assay [13]; 88.1% in assay [14]; 93.7% in assay [18]; 96.4% in assay [15]; -82.5% (active) in [19]; 85.1% in assay [16]. Further, the growth in assay [17] was 97.9%.
On to `COc1ccc(C(=O)/C=C/c2ccc(OCc3ccc(Cl)cc3)c(OC)c2)cc1OC`, for which the growth in [1] was 23.9%; in assay [2], 82.3%; in assay [3], 57.7%; in assay [4] it was 96.2%; in [5], 78.7%; in assay [6], 68.3%. The growth in assay [7] was 71.8%; in assay [8] it was 83.5%; in assay [9], 78.1%; in assay [10], 34.2%; in assay [11], 74.8%; in assay [12], 72.3%. For the same compound, the growth in assay [13] was 58.1%; in assay [14], 59.4%; in [18] it was 55.2%; in assay [15], 52.6%; in [16] it was 83.3%; in assay [17], 83.3%.
`CC(C)Sc1nc(Nc2ccc(S(N)(=O)=O)cc2)c(C#N)c(-c2ccc(F)cc2)n1`: the growth in [1] was 36.3%; in assay [2], 14.8%; in assay [3], 38.6%; in assay [5], 39.1%; in [8], 93.3%; in assay [9], 17.9%. The growth is 43.5% in assay [10]; 40.9% in [14]; 54.3% in assay [18]; 46.5% in [15]; 78% in assay [16]; 92.5% in [17].
For the compound `Cc1ccc(CNS(=O)(=O)/N=C2\NC(=O)NC2=C(Cl)Cl)cc1`, the growth in assay [1] is 27.7%; in assay [2] it was 94.7%; in assay [3] it was 40.3%; in assay [4], 96.9%; in [5], 61.8%; in assay [6], 4.1% (active). The growth in [7] is 1.74% (active); in assay [8], 60.2%; in assay [9], 87.2%; in [10] it was 95.3%; in assay [11], -2.97% (active); in assay [12], 46.9%. In addition, the growth is 39.1% in assay [13], 38.9% in [14], 83.8% in assay [16] and 28.8% in [17].
In the case of `CCOC(=O)c1sc(N)c(C(=O)OCC)c1C`, the growth in assay [1] is 53.2%; in assay [2], 74%; in assay [3], 37.4%; in assay [4], 29.9%; in assay [5], 42.7%; in assay [6], 81.5%. Moreover, the growth in assay [7] was 38.1%; in [8] it was 78.3%; in assay [9], 78%; in assay [10] it was 45.4%; in [11], 36%; in assay [12] it was 71.7%. Moreover, the growth was 44.2% in assay [13]; 54.4% in assay [14]; 57.7% in assay [15]; 78.8% in assay [16]; 75.2% in [17].
